# Screening results: PubChem, National Center for Advancing Translational Sciences (NCATS)
# This is a sample that favours compounds with a hit; in the whole collection about 10% have one here.
# G9a inh: G9a (human) methyltransferase inhibition; Q96KQ7; AID 504332; Potency, µM (series often up to 102 µM), without a hit: top-dose activity, negative = inhibition, actives largely listed as inhibitors; actives 8.8% (n = 350,000); G9a H3K9 monomethylation, AlphaScreen, 2 h; also: % is scaled to controls: 0 for no effect and ±100 for the full control effect; nearly all actives have a fitted effect of over 75% in size
#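 AlphaScreen read-out: biotin-H3K9 peptide (500 nM) methylation by 20 nM enzyme with 20 uM SAM, 2 h at room temperature after 15 min compound preincubation; anti-monomethyl H3K9 antibody plus donor/acceptor beads, 10 min dark.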
# BAZ2B block: blocks human BAZ2B; actives 4.4% (n = 360,000); AID 504333; Potency, µM (titrated, usually from 114 µM), for inactives: top-dose activity change, negative = inhibition, usual class: inhibitors; AlphaScreen BAZ2B-H3K14Ac peptide displacement; Q9UIF8; also: % is scaled to controls: 0 for no effect and ±100 for the full control effect; nearly all actives have a fitted effect of over 60% in size
#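 BAZ2B (50 nM) with biotin-H3(5-23)K14Ac peptide (50 nM) in PBS pH 7.4, 0.01% Tween-20, preformed 30 min, then compound 30 min at room temperature; top concentration 110uM. AlphaScreen streptavidin donor/nickel chelate acceptor beads (10 ug/mL final), 20 min dark, signal read.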
# L3MBTL1 block: blocks human L3MBTL1 | AID 485360 | Potency, µM (titrated, usually from 57.1 µM), without a hit: at the top dose activity, negative = inhibition, most hits filed as inhibitors | actives 0.66% (n = 230,000) | AlphaScreen L3MBTL1–H3K9me1 peptide binding; also: % is scaled to controls: 0 for no effect and ±100 for the full control effect; nearly all actives have a fitted effect of over 60% in size
# Target sequence (Q9Y468 whole entry, looked up): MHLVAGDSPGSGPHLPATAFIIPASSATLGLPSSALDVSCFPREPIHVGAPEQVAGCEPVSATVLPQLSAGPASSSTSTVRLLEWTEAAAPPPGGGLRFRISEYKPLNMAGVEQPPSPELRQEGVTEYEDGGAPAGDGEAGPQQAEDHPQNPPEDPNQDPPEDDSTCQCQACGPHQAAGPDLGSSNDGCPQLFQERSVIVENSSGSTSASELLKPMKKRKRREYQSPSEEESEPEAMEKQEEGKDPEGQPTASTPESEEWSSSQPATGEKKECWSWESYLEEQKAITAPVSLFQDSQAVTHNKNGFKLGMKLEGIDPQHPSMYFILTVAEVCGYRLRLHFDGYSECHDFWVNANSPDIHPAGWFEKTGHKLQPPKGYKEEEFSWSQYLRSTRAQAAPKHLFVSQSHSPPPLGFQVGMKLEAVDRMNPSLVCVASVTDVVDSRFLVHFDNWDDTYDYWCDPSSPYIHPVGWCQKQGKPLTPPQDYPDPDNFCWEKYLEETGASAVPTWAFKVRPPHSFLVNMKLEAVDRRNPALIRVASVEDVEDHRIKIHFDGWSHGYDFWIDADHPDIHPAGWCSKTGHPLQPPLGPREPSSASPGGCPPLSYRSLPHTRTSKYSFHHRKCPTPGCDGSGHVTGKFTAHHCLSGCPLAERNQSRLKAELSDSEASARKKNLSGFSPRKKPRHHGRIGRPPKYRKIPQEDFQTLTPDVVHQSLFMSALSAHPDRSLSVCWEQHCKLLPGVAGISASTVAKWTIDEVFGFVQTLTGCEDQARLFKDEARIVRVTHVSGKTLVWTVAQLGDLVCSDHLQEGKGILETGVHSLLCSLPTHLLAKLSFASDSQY
#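 Displacement of a biotinylated histone H3(1-15) peptide monomethylated at Lys9 (75 nM) from L3MBTL1 (50 nM) was measured by AlphaScreen after a 30 min room-temperature compound incubation; cefsulodin titration served as intraplate control.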
# HP1b binding inh: blocks HP1-beta chromodomain binding to methylated histone tails. P83916. actives 0.56% (n = 390,000). Potency, µM (series often up to 114 µM), inactives show at the top dose activity change, negative = inhibition, most hits filed as inhibitors. AlphaScreen HP1-beta / biotin-H3K9me3 peptide binding. AID 540317; also: nearly all actives have a fitted effect of over 70% in size
#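 Compound inhibition of the preformed complex between 50 nM HP1-beta and 50 nM biotinylated H3K9me3 peptide was read by AlphaScreen. Buffer was PBS pH 7.4 with 0.01% Tween-20. Incubations ran 30 min at room temperature, with 10 ug/mL donor/acceptor beads.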
# GLS inhibitor: inhibitors of human glutaminase (GLS); GLS enzymatic activity, qHTS titration; Potency, µM (titrated, usually from 45.5 µM), inactives show at the highest dose activity change, negative = inhibition, actives largely listed as inhibitors; actives 0.21% (n = 410,000); AID 624170; also: % is scaled to controls: 0 for no effect and ±100 for the full control effect
#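 Enzyme dispensed in phosphate buffer (45 mM, pH 8.2, 0.02% Tween-20), compounds pinned in, then 1 mM L-glutamine solution and the glutamate oxidase–HRP–Amplex Red mix added; fluorescence read immediately and again after 30 min at room temperature.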
# JMJD2A Tudor: blocks the human JMJD2A Tudor domain | Potency, µM (highest dose often 114 µM), without a hit: at the top dose activity change, negative = inhibition, usual class: inhibitors | AID 504339 | actives 4.4% (n = 390,000) | O75164 | AlphaScreen JMJD2A-Tudor / H3K4me3 peptide binding; also: % is scaled to controls: 0 for no effect and ±100 for the full control effect; nearly all actives have a fitted effect of over 50% in size
# Active calls of the source: *; ? = inconclusive; . = no result given; [ ] = another dose, or the depositor's remark. Calls follow the shape of the dose curve; as a rule, active = well fitted curve in the direction sought with a large enough effect; inconclusive = small, poorly fitted or top-dose-only effect, or another doubt; inactive = no such curve, though single readings can be large; an effect the other way counts as inactive or inconclusive. Potency is read from the fitted curve at half-maximal effect.
SMILES,G9a inh,BAZ2B block,L3MBTL1 block,HP1b binding inh,GLS inhibitor,JMJD2A Tudor
CC(C)c1ccc(C2CC(=O)N3CN(Cc4ccco4)CSC3=C2C#N)cc1 (stereo not given),2.8µM*,50µM*,-10%,?,-4%,40µM*
COc1ccc(OC)c(C2CC(=O)Nc3c2c(=O)n(C)c2ncnn32)c1 (stereo not given),-28%[59 µM],?,.,-11%,0%,-15%
CC1(C)CC(NC(=S)NCc2ccc3c(c2)OCO3)CC(C)(C)N1,40µM*,56µM*,-2%,.,.,.
CC(=O)NC1Sc2ccccc2N=C1c1ccccc1 (stereo not given),?,-4%,.,?,-3%,50µM*
N#Cc1nc(NCC(F)F)c2ncn(-c3cccc(Cl)c3)c2n1,.,.,.,.,.,-3%
COc1ccc(C(=O)c2c(C)oc3ccc(O)c(CN4CCOCC4)c23)cc1,45µM*,-6%,.,-2%,-7%,-33%
O=C(NCC(c1cccnc1)N1CCN(Cc2ccccc2)CC1)C(=O)Nc1cccc(Cl)c1 (stereo not given),3%[59 µM],0%,.,29%,1%,-19%
CCOc1c(Br)cc(CNc2ccc3c(c2)OCCO3)cc1OC,3.2µM*,35µM*,.,-81%,9%,50µM*
CN1CCN(c2ccc(S(=O)(=O)N3CCCCC3)cc2NC(=O)COc2cccc(Cl)c2)CC1,40µM*,?,-7%,-36%,2%,?
COc1ccc(C)cc1S(=O)(=O)NCC(c1cccs1)S(=O)(=O)c1ccc(C)cc1 (stereo not given),3%[59 µM],-11%,.,18%,-4%,-15%
Cc1c(C)c2ccc(OCC(=O)N[C@@H](Cc3ccccc3)C(=O)O)cc2oc1=O,-8%[12.7 µM],-16%,.,69%,16µM*,-10%
Cc1ccc2c(c1)cc1c(=O)n(Cc3ccccc3Cl)nc(C)n12,6%[59 µM],2%,.,32%,-4%,4%
COc1ccc2nc(SCC(=O)N3CCNC3=O)[nH]c2c1,-45%,-27%,-4%,29%,-2%,2%
COC(=O)c1ccc(N2OC3(C)C=CC2CC3)cc1 (stereo not given),45µM*,10%,-1%,15%,-1%,-8%
Cc1snc(SCC(=O)c2ccc(Cl)cc2)c1C#N,20µM*,26%,16%,21%,6%,27%
C=CCn1c2ccccc2c2n[nH]c(=S)nc21,10µM*,-35%,0%,9%,-1%,-32%
CC(C)C[C@@H](/C=C/S(C)(=O)=O)NC(=O)[C@H](CC(C)C)NC(=O)[C@H](CC(C)C)NC(=O)OCc1ccccc1,36%[59 µM],.,.,.,.,.
COc1ccc(N2CCN(C(=O)c3cnc(N4CCOCC4)c4ccccc34)CC2)cc1,?,?,.,-1%[57 µM],2%,-32%
Cc1ccc(C)c(-n2c(N)c(C(N)=O)sc2=S)c1,?,-5%,23%,-17%,2%,-32%
CC(=O)Nn1cc2c(c1-c1ccccc1)c(=O)n(C)c(=O)n2C,?,7%,-3%,6%,-7%,-18%
COc1ccccc1/C=C/C=N/n1c(C)nnc1C,?,-14%,4%,15%,-7%,-11%
O=[N+]([O-])c1ccccc1/C=N/N1CCN(c2ccc(Cl)cc2)CC1,18µM*,14µM*,?,?,8%,?
CCOc1ccc(NC(=O)Cn2nc(SC)c(S(=O)(=O)c3ccccc3)c2N)cc1,-28%[59 µM],-20%,.,?,-7%,-32%
C[N+]1(CCCOC(=O)C2(c3ccccc3)CCCC2)CCOCC1,7.9µM*,-8%,2%,19%,10%,-13%
CCOC(=O)c1c2c(n(Cc3ccccc3)c1C)C(=O)C(=O)c1ccccc1-2,.,.,.,25µM*,-6%,7.1µM*
SMILES,G9a inh,BAZ2B block,L3MBTL1 block,HP1b binding inh,GLS inhibitor,JMJD2A Tudor
CC(=O)OCCCNc1cc(SCc2ccco2)c2nonc2c1[N+](=O)[O-],?,?,?,?,6%,50µM*
CCCn1c(SCC(=O)c2cc(C)ccc2C)n[nH]c1=O,7.1µM*,-21%,.,35%,7%,-27%
O=C(Cc1c(F)cccc1Cl)OCC(=O)N1CCN(c2ccccc2)CC1,.,.,-7%,22%,16%,-17%
FC(F)(F)c1cccc(-c2nnc3ccc(C(F)(F)F)cn23)c1,35µM*,-34%,1%,8%,-7%,-13%
Nc1c(C(=O)N2CCOCC2)sc(=S)n1-c1ccccc1,2.2µM*,-9%,-7%,-43%,-3%,?
C=CCc1cc(Cl)ccc1OCCCNC(C)C,8.9µM*,56µM*,10%,?,-7%,32µM*
COc1ccc(O)c(-c2nc3ccccc3c(=O)n2Cc2ccccc2)c1,.,.,.,.,.,79µM*
Cc1ccc(Nc2ncc(C(=O)N3CCN(c4ccc(F)cc4)CC3)c3ccccc23)cc1Cl,?,-2%,.,18%,2%,5%
CCNc1cc2n(c(=O)n1)CCc1cc(OC)c(OC)cc1-2,3%,-2%,3%,14%,20%,-17%
CC(C)OC(=O)c1cc2c(OC[C@@H](O)CNC(C)(C)C)cccc2[nH]1,.,.,.,.,-1%,.
Cn1c2cc(S(C)=O)sc2c2cnn(Cc3ccccc3F)c(=O)c21 (stereo not given),.,.,.,.,.,-18%
CCOC(=O)c1c(NC(=O)CSc2cn(CCNC(=O)c3ccc(OC)c(OC)c3)c3ccccc23)sc2c1CCCC2,7%[59 µM],-33%,.,13%,8%,-30%
Cc1ccccc1CN1C(=O)CS/C1=N/N=C/c1ccco1,40µM*,?,.,0%,5%,-22%
COc1cccc(NC(=O)CN2C=NS(=O)(=O)c3ccccc32)c1,0%[59 µM],0%,.,20%,-15%,-17%
Cc1csc(NC(=O)/C=C/c2ccc(C)o2)n1,?,-39%,-3%,25%,2%,-2%
Cc1cccc(C)c1NC(=O)c1nc(S(=O)(=O)Cc2ccccc2)ncc1Cl,?,-3%,.,21%[57 µM],1%,-6%
O=C(CN1CCN(Cc2ccccc2)CC1)c1ccc(Br)cc1,-44%[0.501 µM],?,7%,44%,7%,?
Cc1ccc(NC(=O)Cn2c(=O)n(CCCCC(=O)NCc3ccccc3Cl)c(=O)c3ccccc32)cc1,1%[59 µM],2%,.,32%,-11%,2%
